Test results as given in the supplement of paper PMC11732987, “Enantioselective OTUD7B fragment discovery through chemoproteomics screening and high-throughput optimisation” (Communications Chemistry, 2025).

Columns and labels:
Test in all cases: log2 ratio of Biotin-Ahx-Ub-VS probe labelling (fragment/DMSO); higher = less target engagement (more negative = stronger competition), active = hit call of the paper (q ≤ 0.05, log2 ratio ≤ -1)
Details in all cases: compound concentration: 200 uM; treatment time: 3 h
USP19 = target: T1, USP19 (UniProt O94966)
T1 sequence (whole entry): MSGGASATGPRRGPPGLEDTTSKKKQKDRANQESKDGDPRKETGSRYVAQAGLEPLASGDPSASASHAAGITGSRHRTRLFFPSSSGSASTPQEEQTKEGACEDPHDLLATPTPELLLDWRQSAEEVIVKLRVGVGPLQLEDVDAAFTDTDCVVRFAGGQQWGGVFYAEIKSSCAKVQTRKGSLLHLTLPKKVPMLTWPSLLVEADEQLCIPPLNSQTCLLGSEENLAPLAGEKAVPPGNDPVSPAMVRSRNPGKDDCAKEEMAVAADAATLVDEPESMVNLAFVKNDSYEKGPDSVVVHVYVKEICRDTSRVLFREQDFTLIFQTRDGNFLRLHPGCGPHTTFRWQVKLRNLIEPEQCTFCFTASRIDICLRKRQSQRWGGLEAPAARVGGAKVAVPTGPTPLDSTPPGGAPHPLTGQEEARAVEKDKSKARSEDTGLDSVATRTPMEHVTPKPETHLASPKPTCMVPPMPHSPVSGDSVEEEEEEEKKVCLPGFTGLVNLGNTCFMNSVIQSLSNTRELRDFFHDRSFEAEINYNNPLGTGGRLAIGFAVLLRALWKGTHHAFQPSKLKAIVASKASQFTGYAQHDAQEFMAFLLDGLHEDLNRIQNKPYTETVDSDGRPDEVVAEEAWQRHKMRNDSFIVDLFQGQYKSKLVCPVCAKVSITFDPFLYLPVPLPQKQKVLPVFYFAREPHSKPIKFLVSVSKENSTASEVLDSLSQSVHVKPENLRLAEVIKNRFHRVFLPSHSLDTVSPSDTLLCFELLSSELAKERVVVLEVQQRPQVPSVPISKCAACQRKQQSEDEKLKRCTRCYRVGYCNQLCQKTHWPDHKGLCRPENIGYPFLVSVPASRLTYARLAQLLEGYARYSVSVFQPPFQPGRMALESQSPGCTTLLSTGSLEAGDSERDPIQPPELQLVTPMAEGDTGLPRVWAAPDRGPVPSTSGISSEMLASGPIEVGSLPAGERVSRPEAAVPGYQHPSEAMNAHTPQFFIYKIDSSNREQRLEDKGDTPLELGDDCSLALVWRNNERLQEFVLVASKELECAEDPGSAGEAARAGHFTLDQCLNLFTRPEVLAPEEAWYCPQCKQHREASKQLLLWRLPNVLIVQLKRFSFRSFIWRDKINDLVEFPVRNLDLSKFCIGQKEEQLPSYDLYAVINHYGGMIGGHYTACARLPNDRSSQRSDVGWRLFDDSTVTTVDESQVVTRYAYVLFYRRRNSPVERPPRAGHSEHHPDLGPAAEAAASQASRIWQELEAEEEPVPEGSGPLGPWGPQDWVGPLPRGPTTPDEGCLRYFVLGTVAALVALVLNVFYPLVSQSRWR
In short: (§1)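 HEK293T lysate (495 µg per sample, in Tris/CHAPS/IGEPAL buffer with protease inhibitors) was treated in triplicate with fragment at 200 µM or with DMSO for 3 h. It was then treated with Biotin-Ahx-Ub-VS (0.5 µM final) for 1 h. Labelled DUBs were NeutrAvidin-enriched, digested with LysC and trypsin, and run by diaPASEF LC-MS/MS. Spectronaut label-free quantities were global-median-normalised. Values are average log2 ratios fragment/DMSO by unpaired t-test, using proteins with ≥2 unique peptides.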

USP24 = USP24 (UniProt Q9UPU5)
Sequence of USP24 (Q9UPU5 whole entry): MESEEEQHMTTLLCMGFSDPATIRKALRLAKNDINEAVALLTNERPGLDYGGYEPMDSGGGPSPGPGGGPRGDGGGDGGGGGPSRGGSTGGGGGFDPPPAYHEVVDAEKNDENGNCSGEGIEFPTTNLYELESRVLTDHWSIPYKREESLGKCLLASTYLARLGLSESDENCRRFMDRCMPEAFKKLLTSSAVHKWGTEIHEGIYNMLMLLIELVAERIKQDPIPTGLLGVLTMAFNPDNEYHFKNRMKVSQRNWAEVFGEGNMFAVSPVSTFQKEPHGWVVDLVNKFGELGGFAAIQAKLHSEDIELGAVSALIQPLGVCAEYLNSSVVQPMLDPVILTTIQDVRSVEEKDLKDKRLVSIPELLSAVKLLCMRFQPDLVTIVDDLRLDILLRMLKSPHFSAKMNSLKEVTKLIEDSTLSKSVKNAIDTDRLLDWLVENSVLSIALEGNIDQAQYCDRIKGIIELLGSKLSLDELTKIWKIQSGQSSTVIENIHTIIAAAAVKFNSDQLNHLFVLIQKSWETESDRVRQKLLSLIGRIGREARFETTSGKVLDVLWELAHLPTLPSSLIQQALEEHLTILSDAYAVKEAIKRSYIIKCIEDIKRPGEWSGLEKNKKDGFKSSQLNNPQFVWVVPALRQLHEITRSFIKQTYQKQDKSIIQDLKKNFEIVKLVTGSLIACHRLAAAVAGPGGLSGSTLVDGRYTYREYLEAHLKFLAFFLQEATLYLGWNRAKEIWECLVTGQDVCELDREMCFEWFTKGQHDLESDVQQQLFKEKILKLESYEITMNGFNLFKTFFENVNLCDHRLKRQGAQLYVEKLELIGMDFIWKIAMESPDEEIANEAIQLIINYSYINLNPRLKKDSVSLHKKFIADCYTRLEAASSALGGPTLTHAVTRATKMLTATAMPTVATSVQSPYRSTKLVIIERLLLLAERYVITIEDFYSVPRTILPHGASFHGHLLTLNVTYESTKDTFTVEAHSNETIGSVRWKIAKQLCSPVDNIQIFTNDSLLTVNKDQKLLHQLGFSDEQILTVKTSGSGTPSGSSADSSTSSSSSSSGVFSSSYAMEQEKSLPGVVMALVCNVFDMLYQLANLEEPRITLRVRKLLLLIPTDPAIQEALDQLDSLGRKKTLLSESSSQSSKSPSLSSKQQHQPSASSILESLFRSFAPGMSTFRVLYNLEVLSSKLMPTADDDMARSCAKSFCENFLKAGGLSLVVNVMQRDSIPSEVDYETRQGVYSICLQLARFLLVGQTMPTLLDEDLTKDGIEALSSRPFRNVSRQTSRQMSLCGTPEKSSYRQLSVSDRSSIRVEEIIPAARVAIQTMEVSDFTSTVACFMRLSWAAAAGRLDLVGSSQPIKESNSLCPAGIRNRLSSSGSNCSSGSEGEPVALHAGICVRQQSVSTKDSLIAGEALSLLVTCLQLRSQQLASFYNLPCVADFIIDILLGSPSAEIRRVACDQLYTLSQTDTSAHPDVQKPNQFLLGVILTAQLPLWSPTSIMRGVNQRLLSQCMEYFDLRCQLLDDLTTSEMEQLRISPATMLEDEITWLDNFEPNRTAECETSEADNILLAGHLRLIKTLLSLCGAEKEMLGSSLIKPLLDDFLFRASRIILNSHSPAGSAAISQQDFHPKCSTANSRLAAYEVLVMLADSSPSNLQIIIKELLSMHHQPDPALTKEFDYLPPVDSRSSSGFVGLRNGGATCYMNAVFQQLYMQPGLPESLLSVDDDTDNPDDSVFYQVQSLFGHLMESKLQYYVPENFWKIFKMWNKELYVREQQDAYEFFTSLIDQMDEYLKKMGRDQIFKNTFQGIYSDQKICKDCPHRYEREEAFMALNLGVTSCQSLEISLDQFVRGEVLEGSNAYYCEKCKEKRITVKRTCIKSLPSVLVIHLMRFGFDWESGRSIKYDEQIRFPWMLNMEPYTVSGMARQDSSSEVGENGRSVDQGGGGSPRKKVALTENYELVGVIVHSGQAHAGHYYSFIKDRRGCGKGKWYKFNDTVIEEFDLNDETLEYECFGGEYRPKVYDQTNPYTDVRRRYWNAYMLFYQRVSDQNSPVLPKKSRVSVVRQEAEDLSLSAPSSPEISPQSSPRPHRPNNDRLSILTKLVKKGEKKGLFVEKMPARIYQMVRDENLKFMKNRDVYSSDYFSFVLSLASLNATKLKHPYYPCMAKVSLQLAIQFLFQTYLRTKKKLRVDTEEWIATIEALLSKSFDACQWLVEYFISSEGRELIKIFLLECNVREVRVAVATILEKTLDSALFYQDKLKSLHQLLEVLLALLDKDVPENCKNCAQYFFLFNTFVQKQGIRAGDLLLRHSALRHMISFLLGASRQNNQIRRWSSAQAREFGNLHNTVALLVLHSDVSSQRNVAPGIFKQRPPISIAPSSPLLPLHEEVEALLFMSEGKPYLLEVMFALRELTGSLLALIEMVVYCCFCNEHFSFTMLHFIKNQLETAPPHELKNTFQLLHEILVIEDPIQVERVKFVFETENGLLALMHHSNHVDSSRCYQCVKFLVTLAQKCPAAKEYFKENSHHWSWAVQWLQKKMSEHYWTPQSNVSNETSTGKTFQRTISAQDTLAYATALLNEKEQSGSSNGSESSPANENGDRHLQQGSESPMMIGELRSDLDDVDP
In short: as §1

USP25 = target: T2, USP25 (UniProt Q9UHP3)
T2 sequence (whole entry): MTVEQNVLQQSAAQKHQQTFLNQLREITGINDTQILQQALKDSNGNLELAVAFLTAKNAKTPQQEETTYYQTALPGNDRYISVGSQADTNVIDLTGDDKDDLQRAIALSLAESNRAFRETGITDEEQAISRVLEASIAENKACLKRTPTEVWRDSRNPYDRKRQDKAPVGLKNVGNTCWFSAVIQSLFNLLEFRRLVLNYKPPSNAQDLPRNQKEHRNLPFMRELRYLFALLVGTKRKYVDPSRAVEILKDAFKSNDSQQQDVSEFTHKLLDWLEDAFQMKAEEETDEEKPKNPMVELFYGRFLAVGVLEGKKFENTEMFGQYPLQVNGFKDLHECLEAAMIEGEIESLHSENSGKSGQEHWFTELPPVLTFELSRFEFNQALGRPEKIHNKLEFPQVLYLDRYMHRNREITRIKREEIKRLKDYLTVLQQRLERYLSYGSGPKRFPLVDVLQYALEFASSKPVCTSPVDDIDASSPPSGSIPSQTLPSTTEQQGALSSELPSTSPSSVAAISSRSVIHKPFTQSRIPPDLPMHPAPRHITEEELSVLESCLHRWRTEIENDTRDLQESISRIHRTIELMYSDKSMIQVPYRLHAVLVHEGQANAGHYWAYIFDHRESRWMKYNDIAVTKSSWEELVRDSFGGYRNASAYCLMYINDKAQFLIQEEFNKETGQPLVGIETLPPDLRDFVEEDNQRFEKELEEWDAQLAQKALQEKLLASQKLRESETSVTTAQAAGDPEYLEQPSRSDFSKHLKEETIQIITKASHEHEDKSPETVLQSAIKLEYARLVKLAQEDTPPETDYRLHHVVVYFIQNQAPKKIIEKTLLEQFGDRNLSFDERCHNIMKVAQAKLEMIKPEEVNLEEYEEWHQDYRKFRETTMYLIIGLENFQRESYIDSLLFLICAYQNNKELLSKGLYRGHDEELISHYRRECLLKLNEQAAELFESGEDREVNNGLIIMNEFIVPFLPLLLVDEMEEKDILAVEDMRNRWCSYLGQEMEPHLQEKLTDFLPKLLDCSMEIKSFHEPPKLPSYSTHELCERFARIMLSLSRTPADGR
In short: as §1

USP28 = target: T3, USP28 (UniProt Q96RU2)
T3 sequence (whole entry): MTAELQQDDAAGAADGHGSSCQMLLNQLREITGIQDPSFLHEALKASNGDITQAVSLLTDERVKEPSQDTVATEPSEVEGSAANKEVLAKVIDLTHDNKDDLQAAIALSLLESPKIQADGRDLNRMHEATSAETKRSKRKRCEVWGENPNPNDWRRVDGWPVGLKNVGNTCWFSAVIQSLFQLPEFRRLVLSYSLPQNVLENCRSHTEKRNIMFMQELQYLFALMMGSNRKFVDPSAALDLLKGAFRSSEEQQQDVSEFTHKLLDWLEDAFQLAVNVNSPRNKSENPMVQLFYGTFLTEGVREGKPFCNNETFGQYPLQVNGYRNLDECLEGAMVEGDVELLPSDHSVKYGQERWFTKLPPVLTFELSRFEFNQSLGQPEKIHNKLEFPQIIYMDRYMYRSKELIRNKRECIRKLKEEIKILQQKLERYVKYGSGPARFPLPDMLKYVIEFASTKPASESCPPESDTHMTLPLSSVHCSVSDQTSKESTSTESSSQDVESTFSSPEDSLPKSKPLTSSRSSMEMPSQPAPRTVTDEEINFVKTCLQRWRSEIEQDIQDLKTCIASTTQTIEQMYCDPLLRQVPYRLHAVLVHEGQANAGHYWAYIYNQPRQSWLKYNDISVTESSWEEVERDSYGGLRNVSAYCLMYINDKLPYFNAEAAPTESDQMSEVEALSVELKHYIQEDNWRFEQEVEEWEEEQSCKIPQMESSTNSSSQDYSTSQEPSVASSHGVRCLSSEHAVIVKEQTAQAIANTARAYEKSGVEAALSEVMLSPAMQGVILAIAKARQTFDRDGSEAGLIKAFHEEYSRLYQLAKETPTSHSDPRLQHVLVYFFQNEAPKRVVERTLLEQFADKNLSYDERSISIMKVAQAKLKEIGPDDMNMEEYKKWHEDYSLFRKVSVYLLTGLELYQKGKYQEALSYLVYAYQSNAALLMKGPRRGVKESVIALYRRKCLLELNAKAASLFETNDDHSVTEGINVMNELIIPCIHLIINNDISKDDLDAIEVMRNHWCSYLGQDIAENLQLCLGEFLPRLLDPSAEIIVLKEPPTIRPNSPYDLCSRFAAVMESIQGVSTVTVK
In short: as §1

Measured: log2 ratio of Biotin-Ahx-Ub-VS probe labelling

O=C(CCl)N1CCC(C(=O)N2CCCC2)CC1
inactive: USP19 -0.228 | USP24 -0.075 | USP25 -0.128 | USP28 -0.299
